Screening results as filed in PubChem BioAssay.
Shown are actives, neighbours in structure and some others; about 2.6% of the full set was active somewhere.
A3G deaminase – APOBEC3G (human) deaminase inhibition; recombinant A3G, ssDNA deamination FAM/TAMRA fluorescence; inhibition, % at 20 µM; 0.28% of 330,000 active; AID 493012; Q9HC16;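 active means inhibition of at least 40% at 20 µM, with no more than 30% in the related APOBEC3A deaminase screen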;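 further: plate controls were DMSO wells with A3G for no effect and wells lacking A3G enzyme for full effect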
eIF4H inh – inhibitors of RNA binding by human eIF4H; 0.94% of 290,000 active; eIF4H fluorescence polarization binding assay; Q15056; inhibition, % at 35 µM;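 further: calls also rest on retests at 20 µM and on dose response follow-up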
PHOSPHO1 inh – PHOSPHO1 (human) inhibition. inhibition, % at 13.3 µM. recombinant PHOSPHO1, absorbance phosphatase assay. 1.1% of 290,000 active. Q8TCT1; in the data active means inhibition above about 60%
Target sequence (Q8TCT1 whole entry, looked up): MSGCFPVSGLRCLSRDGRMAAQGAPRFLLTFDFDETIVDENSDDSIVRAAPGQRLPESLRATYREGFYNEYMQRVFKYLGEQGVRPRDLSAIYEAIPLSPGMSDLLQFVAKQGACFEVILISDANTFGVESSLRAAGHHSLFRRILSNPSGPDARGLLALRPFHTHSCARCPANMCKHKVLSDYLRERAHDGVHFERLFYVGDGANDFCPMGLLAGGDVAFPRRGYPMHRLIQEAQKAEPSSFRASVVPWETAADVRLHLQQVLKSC
PABP1 MLLE inh – blocks PAM2 peptide binding to the PABP1 MLLE domain. P11940. GST-MLLE / FITC-PAM2 fluorescence polarization. inhibition, % at 20 µM. 0.36% of 360,000 active; in the data active means inhibition above about 35%, passing the limit was not always enough;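 further: plate controls were DMSO wells with GST-MLLE for no effect and wells lacking GST-MLLE protein for full effect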
PABP FP inh – PABP-poly(A) binding inhibition | 1% of 290,000 active | PABP-poly(A) RNA binding, fluorescence polarization | P11940 | calls only at 35 µM;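 further: calls also rest on retests at 20 µM and on dose response follow-up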
APOBEC3A inh – inhibitors of human APOBEC3A DNA deaminase; recombinant A3A, FAM/TAMRA ssDNA deamination fluorescence; inhibition, % at 20 µM; 0.41% of 330,000 active;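 active means at least 40% inhibition at 20 µM here, with at most 30% in a related deaminase screen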;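 further: plate controls were A3A with DMSO for no effect and wells lacking A3A enzyme for full effect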
Numbers without * were called inactive. Unless noted, how the calls were made is not given here.

CCOC(=O)CN=C1CC(C)(C)CC2=C1Sc1ncnc(N(C)C)c1N2 was read as A3G deaminase 8.8, eIF4H inh 7.0, PHOSPHO1 inh 96.8*, PABP1 MLLE inh 32.4, PABP FP inh inactive and APOBEC3A inh 0.1.
Screening CCCCNC1=CC(=O)C(=O)c2ccccc21 returned A3G deaminase 1.7, eIF4H inh 5.1, PHOSPHO1 inh 60.2*, PABP1 MLLE inh 4.8, PABP FP inh inactive and APOBEC3A inh 1.0.
Screening CC(=O)c1ccc2cccc3c2c1N=CN3C returned A3G deaminase -7.4, eIF4H inh 72.3*, PHOSPHO1 inh 20.6, PABP1 MLLE inh 17.4, PABP FP inh inactive and APOBEC3A inh -3.2.
Screening O=S(=O)(c1ccc2c(c1)OCCO2)N1CCN(Cc2ccc3c(c2)OCO3)CC1 returned A3G deaminase -3.0, eIF4H inh 0.9, PHOSPHO1 inh 9.7, PABP1 MLLE inh -0.1, PABP FP inh inactive and APOBEC3A inh -0.6.
Screening CCCC(=O)Nc1c2c(nn1-c1ccc(C)cc1C)CSC2 returned A3G deaminase -3.2, eIF4H inh -1.6, PHOSPHO1 inh 71.7*, PABP1 MLLE inh 14.7, PABP FP inh inactive and APOBEC3A inh -6.4.
`CN1c2ccsc2C(O)=C(C(=S)Nc2ccc(F)c(Cl)c2)S1(=O)=O` gave A3G deaminase -1.3, eIF4H inh 69.3, PHOSPHO1 inh 92.3*, PABP1 MLLE inh 18.0, PABP FP inh inactive and APOBEC3A inh -3.4.
Screening CCN(CC(=O)Nc1c(C(=O)OC)[nH]c2ccccc12)c1ccc2c(c1)OCO2 returned A3G deaminase -2.6, eIF4H inh 16.3, PHOSPHO1 inh -4.0, PABP1 MLLE inh 14.6, PABP FP inh inactive and APOBEC3A inh 1.2.
`CC(=O)/C(=N\Nc1ccc(C)cc1)N1CCOCC1` gave A3G deaminase -6.1, eIF4H inh -4.9, PHOSPHO1 inh 65.0*, PABP1 MLLE inh 4.2, PABP FP inh inactive and APOBEC3A inh -3.0.
`Nc1ccc(SCC(=O)Nc2cccc([N+](=O)[O-])c2)cc1` gave A3G deaminase -4.8, eIF4H inh 4.6, PHOSPHO1 inh 31.7, PABP1 MLLE inh 8.5, PABP FP inh inconclusive and APOBEC3A inh -2.3.
O=C(NC1CC1)c1ccc2sc([C@@H]3O[C@H](CO)[C@H](O)[C@H](O)[C@H]3O)nc2c1 was read as PABP1 MLLE inh -7.0.
Screening CCOC(=O)C1=C(CSc2nc(-c3ccncc3)ccc2C#N)OC(N)=C(C#N)C1c1cccnc1 (stereo unspecified) returned A3G deaminase -3.7, eIF4H inh 119.5*, PHOSPHO1 inh 61.0*, PABP1 MLLE inh 0.8, PABP FP inh active and APOBEC3A inh -1.4.
Cc1cc(N)n2nc(C)c(-c3ccc(Cl)cc3)c2n1 was read as A3G deaminase -3.3, eIF4H inh 5.9, PHOSPHO1 inh 16.8, PABP1 MLLE inh 5.6, PABP FP inh inactive and APOBEC3A inh -3.5.
O=C(N/N=C/c1cc(Br)c(O)c(Br)c1O)c1ccc2c(c1)OCCO2 was read as A3G deaminase 5.6, eIF4H inh 54.0*, PHOSPHO1 inh 18.4, PABP1 MLLE inh -24.8, PABP FP inh inactive and APOBEC3A inh 8.7.
For CCOc1ccc(NC(=O)CCN2CCN(S(=O)(=O)c3cc(Cl)ccc3OC)CC2)cc1 the results were A3G deaminase -1.2, eIF4H inh -1.9, PHOSPHO1 inh 17.6, PABP1 MLLE inh 17.9, PABP FP inh inactive and APOBEC3A inh -1.6.
`Cc1ccc(S(=O)(=O)/N=C(/c2ccc(F)cc2)N(C)C)cc1` gave A3G deaminase -1.5, eIF4H inh -6.3, PHOSPHO1 inh 32.6, PABP1 MLLE inh -6.1, PABP FP inh inactive and APOBEC3A inh -3.2.
For O=C(c1ccco1)N1N=C(c2cccs2)CC1c1cc([N+](=O)[O-])ccc1O (stereo unspecified) the results were A3G deaminase -4.8, eIF4H inh -11.3, PHOSPHO1 inh 61.0*, PABP1 MLLE inh 18.8, PABP FP inh inactive and APOBEC3A inh -3.0.
For Clc1cccc(Nc2ncnc3ccc(Br)cc23)c1 the results were A3G deaminase -2.0, eIF4H inh 2.1, PHOSPHO1 inh 62.0*, PABP1 MLLE inh -11.6, PABP FP inh inactive and APOBEC3A inh 2.4.
Screening COc1cc2cc(CN(Cc3nnnn3Cc3ccco3)C3CCCCC3)c(=O)[nH]c2cc1OC returned A3G deaminase 10.9, eIF4H inh 61.3*, PHOSPHO1 inh 29.6, PABP1 MLLE inh 12.9, PABP FP inh active and APOBEC3A inh 12.0.
Screening Cc1ccc(C)c(CN2C(=O)c3ccccc3S(=O)c3ccc(C(=O)N4CCN(c5ccccn5)CC4)cc32)c1 (stereo unspecified) returned A3G deaminase 6.6, eIF4H inh -5.3, PHOSPHO1 inh -5.1, PABP1 MLLE inh -1.9, PABP FP inh inactive and APOBEC3A inh 0.9.
Nc1[nH]c2cc([N+](=O)[O-])ccc2c1-c1ccccn1 was read as A3G deaminase -0.3, eIF4H inh 50.6, PHOSPHO1 inh 6.4, PABP1 MLLE inh -132.8, PABP FP inh active and APOBEC3A inh -7.4.
For O=C(O)c1ccccc1SC1CC(=O)N(c2ccc3c(c2)OCO3)C1=O (stereo unspecified) the results were A3G deaminase 0.3, eIF4H inh 33.1, PHOSPHO1 inh -10.0, PABP1 MLLE inh 37.6*, PABP FP inh inactive and APOBEC3A inh 0.6.
Screening O=c1[nH]c(CSc2cccc[n+]2[O-])nc2ccccc12 returned A3G deaminase -4.9, eIF4H inh -5.0, PHOSPHO1 inh 24.6, PABP1 MLLE inh 9.9, PABP FP inh inactive and APOBEC3A inh 12.4.
Screening COc1ccccc1NC(=O)CSc1nnc(CNC(=O)c2ccco2)n1C returned A3G deaminase -10.5, eIF4H inh 7.0, PHOSPHO1 inh 40.5, PABP1 MLLE inh -1.7, PABP FP inh inactive and APOBEC3A inh -2.1.
Screening Cn1c(SCC(=O)NC(=O)NCc2ccco2)nnc1-c1ccccc1 returned A3G deaminase 19.3, eIF4H inh 92.0*, PHOSPHO1 inh 63.7*, PABP1 MLLE inh -0.1, PABP FP inh active and APOBEC3A inh 20.2.
COc1ccc(/C=N/NC(=O)c2ccc(O)cc2O)cc1CSc1ccccn1 was read as A3G deaminase 15.0, eIF4H inh 90.8, PHOSPHO1 inh -32.6, PABP1 MLLE inh -5.7, PABP FP inh inactive and APOBEC3A inh 38.4.
Screening O=C(NCCC1CCCCN1S(=O)(=O)c1ccc(Cl)cc1)C(=O)NCCN1CCOCC1 (stereo unspecified) returned A3G deaminase -6.2, PABP1 MLLE inh 7.8 and APOBEC3A inh -1.7.
`O=P(NCc1ccccc1)(OCc1ccccc1)OCc1ccccc1` gave PABP1 MLLE inh 10.4.
For Cc1nonc1OCCNCc1c(C(=O)N(C)C)nc2ccc(Cl)cn12 the results were A3G deaminase -4.4, eIF4H inh 87.4*, PHOSPHO1 inh 3.4, PABP1 MLLE inh -1.1, PABP FP inh active and APOBEC3A inh -1.3.
